Source: PubChem (several laboratories)
Shown are actives, neighbours in structure and some others; about 4.6% of the full set was active somewhere.
SKKanGAS inh – inhibitors of SKKanGAS S. pyogenes growth in kanamycin (SK-promoter or general growth effect) | BacTiter-Glo, 6 h | inhibition, % at 7.5 µM | 300,000 compounds, 1.3% hits;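 active = mean replicate score, as percent of positive control median, at least 50; inconclusive = mean below 50 but one replicate at or above 50; inactive = mean and every replicate below 50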;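 also: strain carries kanamycin resistance gene driven by streptokinase promoter and grows in 40 µg/ml kanamycin; loss of luminescence reflects streptokinase promoter inhibition or plain growth inhibition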
V-ATPase pH – regulators of yeast V-ATPase proton transport. S. cerevisiae, pHLuorin cytosolic pH fluorescence. response, % at 10 µM. 350,000 compounds, 0.37% hits. AID 504577; in the data active = response mostly above about 7.3%, no sharp cut-off; inactive = mostly below about 5.4%; also: actives read high
PfHsp90 yeast 2 – growth inhibition of yeast expressing Plasmodium Hsp90; inhibition, % at 9.4 µM; S. cerevisiae expressing PfHsp90, BacTiter-Glo ATP, 48 h; yeast lacking PDR1 and PDR3 efflux regulators; 310,000 compounds, 0.32% hits; AID 504621;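 active = every replicate shows inhibition above about 80%, whatever the replicate mean, limit read from the data; inconclusive = mean inhibition reaches the set limit but some replicate falls short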
TIM10 inh – inhibits growth of TIM10 yeast strain. inhibition, % at 10 µM. S. cerevisiae TIM10 strain growth, BacTiter-Glo luminescence, 24 h. 330,000 compounds, 1.4% hits;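 active = inhibition of 40% or more at the single tested concentration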;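 also: wild-type TIM10 isogenic control strain grown at permissive 25 °C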
tim23-1 inh – tim23-1 yeast growth inhibition | AID 463212 | inhibition, % at 20 µM | S. cerevisiae tim23-1 growth, BacTiter-Glo luminescence, 24 h | 330,000 compounds, 1.3% hits;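 active = growth inhibition of the mutant yeast at or above 50%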;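 also: temperature-sensitive mutant grown at 25 °C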
tim10-1 inh – tim10-1 yeast growth inhibition. 330,000 compounds, 2.2% hits. inhibition, % at 20 µM. S. cerevisiae tim10-1 ts strain growth, BacTiter-Glo, 24 h;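 active = inhibition of at least 40%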;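 also: mutant grown at 25 °C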
Of the large screens only hits and unclear results are named; the others gave an inactive call; ! = a repeat was not active.

COc1ccccc1NC(=O)c1ccccc1C(=O)N(C)Cc1ccccc1	none (no result: SKKanGAS inh)
CC1=Nc2ccccc2/C1=C/c1sc(=N)n(-c2nccs2)c1O	SKKanGAS inh 98.2
Cc1ccc(N=C2NC(=O)C(CC(=O)O)S2)cc1 (stereo not drawn)	V-ATPase pH 22
COc1ccc(NC(=O)c2sc3ncnc(N4CCN(c5ccccn5)CC4)c3c2C)cc1Cl	PfHsp90 yeast 2 103
CC(C)=CCc1cc([C@@H]2COc3c(ccc4c3C=CC(C)(C)O4)C2)c(O)cc1O	SKKanGAS inh 104.6, PfHsp90 yeast 2 104.5
CCN1C[C@@H]2[C@@H]3C(=O)N(C)C(=O)[C@@H]3[C@](C)(C1=O)N2C(=O)c1ccc(Cl)c(Cl)c1	none (no result: SKKanGAS inh, TIM10 inh, tim23-1 inh, tim10-1 inh)
O=C1OCCN1C(=O)[C@H]1[C@H](c2ccc([N+](=O)[O-])cc2)C(c2ccc(F)cc2)=NN1c1ccccc1	none (no result: SKKanGAS inh)
COc1ccc(C(=O)/C=C/c2ccc(O)cc2)c(O)c1CC=C(C)C	SKKanGAS inh 89
COc1cccc2c1C(=O)c1c(O)c3c(c(O)c1C2=O)C[C@@](O)(C(C)=O)C[C@@H]3O[C@H]1C[C@H](N)[C@H](O)[C@H](C)O1	none (no result: SKKanGAS inh, TIM10 inh, tim23-1 inh, tim10-1 inh)
C/C(=N\NC(=O)c1cccc2ccccc12)c1ccccn1	SKKanGAS inh 79
CC1CCCCC12NC(=O)N(CC(=O)OCC(=O)N(C)C1CCCCC1)C2=O (stereo not drawn)	none (no result: SKKanGAS inh)
Cc1[nH]n(C2=NCCS2)c(=O)c1N=Nc1cccc(C(F)(F)F)c1	SKKanGAS inh 82.7
CCOc1ccc(N2CC(C(=O)Nc3ccccc3N3CCOCC3)CC2=O)cc1 (stereo not drawn)	none
COc1cccc(CNC(=O)c2ccc3c(c2)S(=O)(=O)N=C2CCCCCN23)c1	none
Cc1cc(C)cc(C(=O)NCCCN2CCOCC2)c1	none
Cc1cccc(C(=O)OCC(=O)Nc2nnc(-c3ccccc3)o2)c1O	SKKanGAS inh 97.5 (no result: PfHsp90 yeast 2)
C=CCn1c(SCc2c(C)noc2C)nc2sc3c(c2c1=O)CCCC3	SKKanGAS inh 60
COc1ccc(/C=C/C(=O)NC(=S)NNC(=O)c2c(-c3ccccc3)noc2C)cc1	SKKanGAS inh 89
CCOC(=O)c1cnn(-c2nc(-c3ccccc3)cs2)c1C(F)(F)F	SKKanGAS inh 70.7
CC(C)Cc1nc2oc3c(NCCCN4CCOCC4)ncnc3c2c2c1CCC2	none
Cc1ccc(C(=O)NC(=S)Nc2cccc3c(C)cc(C)nc23)cc1	SKKanGAS inh 79
O=C(CN(c1cc(Cl)ccc1Cl)S(=O)(=O)c1ccccc1)N1CCOCC1	none
COc1cccc(NC(=O)CN(C)C(=O)C2CCN(C(=O)c3ccccc3C)CC2)c1	none (no result: PfHsp90 yeast 2)
COc1ccc(Nc2nc(NN)nc(Nc3ccc(OC)cc3)n2)cc1	SKKanGAS inh 50
Cn1c(Sc2ccc(Cl)cc2)c(C=O)c2ccccc21	none
S=c1[nH]nc(-c2cc(-c3ccccc3)n[nH]2)n1/N=C/c1ccccc1	none
CCCCNc1c(-c2ccc(SC3CCCCC3)cc2)nc2ccccn12	SKKanGAS inh 71
COc1cc2ccccc2cc1C(=O)NC(=S)Nc1ccc(C(=O)O)cc1	SKKanGAS inh 54.5
O=C(Nc1ccc(Br)cc1C(=O)O)c1ccc2c(c1)C(=O)N(Cc1ccccc1)C2=O	SKKanGAS inh 76 (no result: PfHsp90 yeast 2)
COc1ccc2c(c1)c1ncn(CCN3CCCC3)c(=O)c1n2C	none
Cc1ccc2occ(/C=N/NC(=O)c3ccc(Cl)cc3)c(=O)c2c1	none
O=C(CN1CCN(c2nc(-c3ccccc3)cs2)CC1)NNC(=O)c1ccc(Br)cc1	none
COc1ccc(OCC(=O)Nc2ccc(S(=O)(=O)N(C)c3ccccc3)cc2)cc1	none
CN(C)Cc1cc(C(C)(C)c2ccccc2)ccc1O	none (no result: SKKanGAS inh, TIM10 inh, tim23-1 inh, tim10-1 inh)
Cc1cccc(OCCCCc2c(C)n[nH]c2C)c1C	SKKanGAS inh 99.4
CC(=O)c1c(C)[nH]c(C(=O)CN2CCN(S(=O)(=O)c3ccccc3F)CC2)c1C	none (no result: SKKanGAS inh)
Cc1ccc(S(=O)(=O)N2CCC(=O)N(CCO)CC2)cc1	none
Cn1c(Sc2ccccc2Cl)c(C=O)c2ccccc21	SKKanGAS inh 57
CC1=C(C(=O)OC2CCC(C)CC2)C(c2ccc(O)c([N+](=O)[O-])c2)NC(=O)N1 (stereo not drawn)	none
COc1ccc(C)cc1Nc1nnc(C)c(=O)[nH]1	none
COc1ccc2c(c1)c(=O)oc1c(C)c(OCc3ccc(C(=O)O)cc3)ccc12	SKKanGAS inh 51.6 (no result: TIM10 inh, tim23-1 inh, tim10-1 inh)
O=c1c2ccc(F)cc2sn1-c1ccccc1	none (no result: SKKanGAS inh, PfHsp90 yeast 2, TIM10 inh, tim23-1 inh, tim10-1 inh)
O=C(N/N=C/c1cc([N+](=O)[O-])ccc1O)c1c[nH]c2ccccc12	SKKanGAS inh 66
CCOc1ccc(OCCNC(=O)C(NC(=O)c2c(F)cccc2F)C(C)C)cc1 (stereo not drawn)	none (no result: SKKanGAS inh, PfHsp90 yeast 2)
CC1CCN(c2nc(-c3cccnc3)nc3scc(-c4ccccc4)c23)CC1	SKKanGAS inh 74.9
Cc1ccccc1OCC(=O)Nc1ccc(C(=O)Nc2ccccc2C(=O)O)cc1	SKKanGAS inh 59.4
Nc1c(Br)c(=O)[nH]c(=O)n1-c1ccccc1	none
COc1cccc2c1C(=O)c1c(O)c3c(c(O)c1C2=O)CC(O)(C(=O)CO)CC3OC1CC(N(C)C)C(O)C(C)O1 (stereo not drawn)	PfHsp90 yeast 2 105.7 (no result: SKKanGAS inh, TIM10 inh, tim23-1 inh, tim10-1 inh)
CCc1c(C2(O)CCCCC2)[nH]c2ccc(C(F)(F)F)cc12	SKKanGAS inh 69
O=C(Nc1cccc(C(=O)N2CCCCC2)c1)C1CCCCC1	none (no result: SKKanGAS inh, TIM10 inh, tim23-1 inh, tim10-1 inh)
Cc1conc1NC(c1cccs1)c1ccc2cccnc2c1O (stereo not drawn)	SKKanGAS inh 100 (no result: V-ATPase pH, PfHsp90 yeast 2)
COc1ccc(C(=O)NC2(C(F)(F)F)C(=O)N(Cc3ccco3)C3=C2C(=O)CC(C)(C)C3)cc1OC (stereo not drawn)	none
O=C(N/N=C\C=C\c1ccc([N+](=O)[O-])o1)c1cccs1	SKKanGAS inh 91.2
CCCCn1c(N)c(N(C(=O)CSc2nnnn2-c2ccccc2C)C2CCCC2)c(=O)[nH]c1=O	none (no result: SKKanGAS inh)
Cc1[nH]n(-c2ccccc2)c(=O)c1/C=N/NC(=O)c1ccc(O)cc1O	SKKanGAS inh 102.2
Cn1c(=O)c2c(nc(SCCN3CCOCC3)n2C)n(C)c1=O	none
Cc1ccc2[nH]c3c(=O)n(CC(=O)Nc4ccccc4N4CCN(C)CC4)ncc3c2c1	none
CCCCCCCCCc1nc2sc3c(c2c(=O)n1NC(=O)c1ccccc1[N+](=O)[O-])CC(C)(C)OC3	SKKanGAS inh 64.8
COc1cc(/C=C2\SC(=Nc3ccccc3OC)NC2=O)ccc1O	none
Cc1ccc(-n2[nH]c(C)c(C=Nc3cc(C)ccn3)c2=O)cc1	none
FC(F)(F)c1cc(-c2ccccc2)nc(N2CCCCC2)n1	SKKanGAS inh 84.3
COc1ccccc1CNC(=O)COC(=O)c1cccc(-n2cnnn2)c1	none (no result: SKKanGAS inh)
CCOC(=O)c1ccc(Oc2cn[nH]c2-c2ccc(OCC(=O)NN)cc2O)cc1	SKKanGAS inh 99
